In PubChem BioAssay (NCI):
This is part of a sample that, as a whole, favours compounds with a hit. Of some 83,000 tested, about 20% had one in any assay.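 Values shown are percent growth following 48 h exposure of cells in 96-well plates to a single concentration of compound; below 10 was considered active.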 A number with no mark means an inactive call. The source made the active and inactive calls.

Key:
Test in all cases: NCI-60 one-dose screen, 48 h (100 = growth as untreated, 0 = no growth, -100 = all killed)
Conditions in all cases: 10 µM unless noted
DU-145 prostate = test system: DU-145 prostate
K-562 leukemia = test system: K-562 leukemia
MALME-3M melanoma = test system: MALME-3M melanoma
MDA-MB-231 breast = test system: MDA-MB-231 breast
RXF 393 renal = test system: RXF 393 renal
SF-268 CNS = test system: SF-268 CNS
SF-295 CNS = test system: SF-295 CNS
SF-539 CNS = test system: SF-539 CNS
UACC-257 melanoma = test system: UACC-257 melanoma
M14 melanoma = test system: M14 melanoma
HCT-15 colon = test system: HCT-15 colon
HT29 colon = test system: HT29 colon
SNB-75 CNS = test system: SNB-75 CNS
SNB-19 CNS = test system: SNB-19 CNS
U251 CNS = test system: U251 CNS
PC-3 prostate = test system: PC-3 prostate
SK-MEL-5 melanoma = test system: SK-MEL-5 melanoma
UACC-62 melanoma = test system: UACC-62 melanoma
LOX IMVI melanoma = test system: LOX IMVI melanoma
SK-MEL-28 melanoma = test system: SK-MEL-28 melanoma

Row | SMILES | growth (DU-145 prostate) | growth (K-562 leukemia) | growth (MALME-3M melanoma) | growth (MDA-MB-231 breast) | growth (RXF 393 renal) | growth (SF-268 CNS) | growth (SF-295 CNS) [%] | growth (SF-539 CNS) | growth (UACC-257 melanoma) [%] | growth (M14 melanoma) [%] | growth (HCT-15 colon) | growth (HT29 colon) | growth (SNB-75 CNS) | growth (SNB-19 CNS) | growth (U251 CNS) | growth (PC-3 prostate) | growth (SK-MEL-5 melanoma) | growth (UACC-62 melanoma) | growth (LOX IMVI melanoma) | growth (SK-MEL-28 melanoma) [%]
1 | Cc1ccc(-c2csc(NC(=O)c3ccccc3CN3C(=O)c4ccccc4C3=O)n2)cc1 | 96.5% | 100% | 93.7% | 93.2% | 89.8% | 86.6% | 95.6 | 98.4% | 92.4 | 106 | 90.8% | 97.1% | 87.3% | 91.8% | 95.5% | 91.9% | 95.5% | 76.6% | 99.3% | 99.9
2 | O=C(O)/C=C/C(=O)Nc1cccc(Cn2nnc3cc(Cl)c(Cl)cc32)c1 | 119% | 91.3% | 97.5% | 106% | 93.2% | 98.5% | 97 | 101% | 97.1 | 102 | 95.3% | 110% | 86.4% | 100% | 103% | 102% | 99.1% | 97.6% | 97.3% | 106
3 | COc1cc(C(=O)n2nc(N3CCOCC3)c3cc(-n4cccc4)ccc32)cc(OC)c1OC | 61.2% | 52.4% | 87.1% | 54.9% | -9.27% (active) | 76.8% | 71.8 | 79.9% | 103 | 52.7 | 17.6% | 62.4% | 49.8% | 75.2% | 68.7% | 38% | 64.3% | 73.1% | 88.7% | 72.7
4 | CCN(CC)CCN1C(=O)c2cccc3c(/C=C/CN4C(=O)c5cccc6cccc(c56)C4=O)ccc(c23)C1=O | 106% | 19.7% | 91.9% | 95.5% | 74.2% | 93.5% | 108 | 92.5% | 109 | 105 | 95.8% | 103% | 91.2% | 96% | 105% | 86.6% | 94.3% | 99.8% | 96.6% | 109
5 | COc1cc2c(c(OC)c1OC)C(=O)CC(c1cccc(NC(=O)c3ccc(C#N)cc3)c1)O2 (stereo not given) | 83.6% | 48.6% | 83.7% | 79.9% | 97.3% | 86.5% | 77.9 | 92.7% | 72.3 | 64.4 | 75.7% | 84.9% | 74.9% | 92% | 80.5% | 53% | 43.2% | 33.9% | 65.7% | 90.6
6 | Cc1cccc(-c2nc(Nc3ccc4ncsc4c3)c3ccccc3n2)n1 | 90.6% | 28.5% | 102% | 101% | 78.8% | 98% | 88.7 | 98.1% | 81.4 | 64 | 70.7% | 43.1% | 105% | 102% | 77% | 14.7% | 42.4% | 80.8% | 93.2% | 98.2
7 | C=C1C(=O)O[C@H]2[C@H]1CC/C(COC(=O)c1ccc(C(=O)O)s1)=C\CC[C@@]1(C)O[C@@H]21 | 18.6% | 3.11% (active) | 3.09% (active) | -3.52% (active) | -56% (active) | 24.2% | 81 | -25.7% (active) | 52.7 | 23.1 | 4.14% (active) | 7.91% (active) | 71.2% | 48% | 22.4% | 18.1% | 91.4% | 3.21% (active) | -55.2% (active) | 11.7
8 | Nc1[nH]c(=S)nc2oc(-c3ccccc3)c(-c3ccccc3)c12 | 106% | 95.2% | 108% | 103% | 93% | 95.9% | 96.1 | 98.6% | 102 | 106 | 97.3% | 101% | 90.3% | 98% | 103% | 97.4% | 102% | 91.5% | 98% | 101
9 | Cn1ccc(=O)nc1 | 8.53% (active) | 91.9% | 111% | 91.9% | 92.6% | 86.1% | 82.9 | 99.9% | 88.3 | 102 | 24.1% | 20.6% | 104% | 84.6% | 77.8% | 69.6% | 99.3% | 74.8% | 76.8% | 109
10 | CCOC(=O)C(Cc1ccc(OC)cc1)C(=O)OCC | -35.4% (active) | 15.2% | 58.1% | 47.5% | -11.3% (active) | 30.2% | 30.4 | 19.9% | 25.3 | 46.3 | 36.7% | 21.3% | 30.1% | 41.7% | 37.2% | 47.2% | 53.1% | 33.4% | 17% | 51.5
11 | CC(C)(C)c1cc(Cl)c(O)c(CNCCO)c1 | 113% | 102% | 112% | 115% | 98.1% | 106% | 97 | 107% | 110 | 104 | 99.7% | 107% | 90.1% | 113% | 112% | 112% | 100% | 107% | 101% | 103
12 | CCOC(=O)c1c(C)nc2c(c1N)CC(=O)N2Cc1ccc(OC)cc1 | 47.4% | 99.8% | 33.6% | 19.6% | 37.7% | 4.12% (active) | 28.5 | 26.4% | 49.4 | 86.8 | 55.6% | 38.4% | -5.39% (active) | 4.6% (active) | 4.05% (active) | 43% | 53.7% | 25.7% | 75.9% | 55
13 | COc1cc(C2C(C(=O)OCc3ccccc3)=C(C)NC(C)=C2C(=O)OCc2ccccc2)cc(OC)c1OC | 53.9% | 20.3% | 18% | 31.9% | -18.5% (active) | 37.6% | 15.4 | 41.3% | 19.5 | 21.9 | 23.4% | 12.3% | 46.2% | 42.5% | 31.3% | 9.87% (active) | 8.07% (active) | 30.2% | 29.9% | 41.1
14 | CSC1=Nc2c(c(C)c(-c3ccccc3)n2CCCC(=O)O)C2=NC(=O)C[C@H](C)N12 | 115% | 101% | 102% | 138% | 106% | 110% | 106 | 85.5% | 108 | 102 | 127% | 94.1% | 79.7% | 101% | 103% | 97.6% | 92.4% | 107% | 94.9% | 105
15 | CC/C=C\C[C@H](O)C/C=C1/C(=O)C=C[C@@H]1C/C=C\CCCC(=O)O | 60.2% | 17.1% | 67.5% | 56.7% | 94.2% | 81.3% | 96 | 59.2% | 55.2 | 57.8 | 74.6% | 47.9% | 88.9% | 65% | 3.29% (active) | 61.3% | 60.3% | 27.7% | 17.4% | 54.4
